Assay results from US20040110161, “Method for detecting mutations in nucleotide sequences” (published 2004).

T1: MutS (Cy5-labeled) (Escherichia coli, UniProt P23909 P23909:1-853)
T1 sequence: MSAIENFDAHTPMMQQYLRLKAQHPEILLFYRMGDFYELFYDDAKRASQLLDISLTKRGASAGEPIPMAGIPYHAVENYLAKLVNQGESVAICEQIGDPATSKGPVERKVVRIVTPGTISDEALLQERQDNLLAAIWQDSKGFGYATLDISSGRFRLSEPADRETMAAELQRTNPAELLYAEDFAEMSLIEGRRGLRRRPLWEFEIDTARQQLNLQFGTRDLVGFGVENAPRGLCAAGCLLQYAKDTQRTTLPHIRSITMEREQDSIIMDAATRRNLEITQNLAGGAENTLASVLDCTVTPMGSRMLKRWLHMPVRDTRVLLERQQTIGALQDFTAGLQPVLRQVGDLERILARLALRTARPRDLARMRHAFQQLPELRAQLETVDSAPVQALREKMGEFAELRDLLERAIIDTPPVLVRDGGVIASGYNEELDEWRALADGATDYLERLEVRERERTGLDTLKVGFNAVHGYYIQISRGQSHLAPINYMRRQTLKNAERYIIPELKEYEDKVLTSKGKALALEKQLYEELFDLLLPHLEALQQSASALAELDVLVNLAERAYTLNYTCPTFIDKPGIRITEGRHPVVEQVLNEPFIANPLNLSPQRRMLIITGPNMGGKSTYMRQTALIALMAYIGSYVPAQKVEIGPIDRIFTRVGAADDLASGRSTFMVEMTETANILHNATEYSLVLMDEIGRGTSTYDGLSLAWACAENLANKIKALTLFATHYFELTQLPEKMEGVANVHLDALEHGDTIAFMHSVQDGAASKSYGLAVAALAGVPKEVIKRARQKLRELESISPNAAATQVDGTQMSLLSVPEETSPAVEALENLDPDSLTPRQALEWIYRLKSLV

B1: APC AT (dsDNA)
DNA 1: AAGATCTTCAGCTGACCTAGTTCCAATCTTTTCTTTTAT
DNA 2: AAATAAAAGAAAAGATTGGAACTAGGTCAGCTGAAGATC
B2: bcl AT (dsDNA)
DNA 1: AAGGTCGCGGGATGCGGCTGGATGGGGCGTGTGCCCGGG
DNA 2: AGCCCGGGCACACGCCCCATCCAGCCGCATCCCGCGACC
B3: Brc AT (dsDNA)
DNA 1: AAATGTTATTACGGCTAATTGTGCTCACTGTACTTGGAA
DNA 2: CATTCCAAGTACAGTGAGCACAATTAGCCGTAATAACAT
B4: Met AT (dsDNA)
DNA 1: AACTATAGTATTCTTTATCATACATGTCTCTGGCAAGAC
DNA 2: TGGTCTTGCCAGAGACATGTATGATAAAGAATACTATAG
B5: MSH AT (dsDNA)
DNA 1: AACCTTTCTCCAAAATGGCTGGTCGTACATATGGAACAG
DNA 2: ACCTGTTCCATATGTACGACCAGCCATTTTGGAGAAAGG
B6: p53 AT (dsDNA)
DNA 1: AAAGTTCCTGCATGGGCGGCATGAACCGGAGGCCCATC
DNA 2: AGGATGGGCCTCCGGTTCATGCCGCCCATGCAGGAACT
B7: Rb AT (dsDNA)
DNA 1: AAATAAGATCAAATAAAGGTGAATCTGAGAGCCATGCAA
DNA 2: CCTTGCATGGCTCTCAGATTCACCTTTATTTGATCTTAT

Target: T1, MutS (Cy5-labeled)
Assay: agarose chip
Conditions: tags: Cy5 nonspecific amine label; also Gene Check unlabeled in EMSA; label: 5'-biotin, 5'-Cy3

| Binder | binding signal [fluorescence units] |
| --- | --- |
| B1 | 40.5 |
| B2 | 51.2 |
| B3 | 52.4 |
| B4 | 46.3 |
| B5 | 45.9 |
| B6 | 48.7 |
| B7 | 59.6 |
